Drawing on PubChem BioAssay AID372 (MTDP, 2006), this text covers inhibition for 100 molecules.

The campaign covered roughly 100,000 compounds. About 770 (0.77%) were called active. Many of the other results were omitted from the sample, so actives are more common in it than they were. Unmarked numbers belong to inactive results. No stated cut-off is given here; in the data, active means inhibition above about 50%; inactive means the rest.

For this experiment, the target named is Gag-Pol polyprotein (Human immunodeficiency virus type 1 group M subtype B (isolate HXB2)) (UniProt P04585). Description: RNase H inhibition, HIV 1 Gag Pol polyprotein, FRET biochemical assay, screening (AID 372). To be noted: HIV-1 RT RNase H, FRET RNA/DNA substrate fluorescence; at 10 µM; hits give high values.
As to `CC1=C(C(=O)OCCc2ccccc2)C(c2ccc(C)s2)NC(=O)N1` (stereo not given), the inhibition was 19%.

With `O=C(N/N=C\c1ccc(OC(=O)c2ccc(Br)cc2)cc1)c1ccc(Br)cc1`, the inhibition was 14%.

Turning to `O=C(N/N=C/c1ccc(/C=N/NC(=O)c2ccc([N+](=O)[O-])cc2)cc1)c1ccc([N+](=O)[O-])cc1`, the inhibition was 0%.

`O=C(c1ccccc1)c1ccc(NC(=O)c2sc3ccccc3c2Cl)cc1`: the inhibition was 18%.

`O=S(=O)(Nc1cccc(I)c1)c1ccccc1`: the inhibition was 0%.

As for `CCOc1ccc(C(=O)NC(=S)Nc2ccc(Cl)cn2)cc1Cl`, the inhibition is 60% (active).

As to `Cc1ccc(C)c(N(CC(=O)Nc2c(C)n(C)n(-c3ccccc3)c2=O)S(=O)(=O)c2ccccc2)c1`, the inhibition is 3%.

For `N#CC1=C(SCC(=O)Nc2ccccc2)NC(=O)CC1c1ccco1` (stereo not given), the inhibition was 7%.

On to `C=CCc1cccc2cc(C(=O)NNC(=O)c3ccc(OC)cc3)c(=O)oc12`, for which the inhibition was 1%.

For `CC(C)(C)NCCOc1ccc(Cl)cc1Cl`, the inhibition was 0%.

Consider `Oc1ccc(C=Nc2ccc(N=Cc3ccc(O)cc3)cc2)cc1`, for which the inhibition was 15%.

As to `O=c1oc2ccc(O)c(-c3ccccc3Cl)c2s1`, the inhibition is 2%.

Turning to `O=C1CC(c2ccccc2)CC(O)=C1C=NCc1ccc(F)cc1` (stereo not given), the inhibition was 8%.

Consider `CCc1c(C)sc(NC(=O)C2CCCO2)c1C(N)=O` (stereo not given), for which the inhibition is 0%.

Regarding `Cc1ccc(Sc2ccc(/C=C3/SC(=S)N(C)C3=O)o2)cc1`, the inhibition was 45%.

For the molecule `COc1ccc(C2CC(=O)C3=C(C2)Nc2ccccc2NC3c2c(F)cccc2Cl)cc1` (stereo not given), the inhibition is 24%.

As to `C(=N/Nc1nc2ccccc2o1)/c1ccc(N2CCOCC2)cc1`, the inhibition was 20%.

As to `COc1ccc(N2C(=O)/C(=C\c3ccc(OC)c(O)c3)SC2=S)cc1`, the inhibition was 4%.

For `COc1ccccc1C/C(N)=N/OC(=O)Cc1ccc(Cl)cc1`, the inhibition was 22%.

On to `COc1ccc(/C(O)=C2/C(=O)C(=O)N(CCCCCC(=O)O)C2c2ccc([N+](=O)[O-])cc2)cc1` (stereo not given), for which the inhibition is 6%.

Take `CC(C)(C)c1ccc(C(C)(C)C)c(Oc2ccccc2)c1O`: the inhibition is 8%.

Regarding `C=C(C)C(C)(C#CCN1CCOCC1)OC(C)=O` (stereo not given), the inhibition is 56% (active).

As for `Cc1ccc(OCCOc2ccc(Cl)cc2/C=C2\SC(=S)NC2=O)c(C)c1`, the inhibition was 43%.

Take `COc1ccc2c(c1OC)C(=O)OC2Nc1cccc([N+](=O)[O-])c1` (stereo not given): the inhibition is 1%.

For `COc1ccc(-c2cc(C(=O)NCc3ccco3)c3ccccc3n2)cc1`, the inhibition is 14%.

In the case of `O=C1c2cccc3c([N+](=O)[O-])ccc(c23)C(=O)N1c1ccc(O)cc1`, the inhibition was 13%.

On to `Cc1ccc2c(c1)c(N=NC(=O)COc1ccccc1C)c(O)n2C`, for which the inhibition was 20%.

On to `COc1ccc(Cl)cc1S(=O)(=O)Oc1ccc(Cl)cc1`, for which the inhibition is 39%.

In the case of `C=CCN1C(=O)/C(=C2\SC(=S)N(Cc3ccccc3)C2=O)c2ccccc21`, the inhibition was 33%.

Turning to `O=C1NC(=S)S/C1=C/c1cc(Br)ccc1O`, the inhibition is 24%.

On to `O=C(/C=C/c1ccccc1)N1CCN(c2ccccc2)CC1`, for which the inhibition is 0%.

Consider `O=C1NC(=O)/C(=C\c2ccc(-c3ccc(C(=O)O)cc3)o2)S1`, for which the inhibition was 6%.

Take `CC(C)NC(=O)C12CC3(C)CC(C)(CC(C)(C3)C1)C2`: the inhibition was 0%.

For the molecule `O=C1CC(c2ccc(Cl)cc2)CC2=C1C(c1ccccc1F)Nc1ccccc1N2` (stereo not given), the inhibition was 0%.

For the molecule `Cc1coc2cc3oc(=O)cc(C)c3cc12`, the inhibition was 7%.

For the molecule `CC(=O)C(=Nc1ccc(C)cc1C)NNc1ccc(Cl)c(C(N)=O)c1`, the inhibition was 11%.

Take `Cc1ccc2c(c1)C1C=CCC1C(C(=O)O)N2` (stereo not given): the inhibition was 27%.

With `Cc1ccc(C(=O)CSc2nc(N)c(C#N)c(-c3ccc(O)cc3)c2C#N)cc1`, the inhibition is 47%.

Take `O=C(Nc1ncc(S(=O)(=O)c2ccc([N+](=O)[O-])cc2)s1)c1ccc(Cl)cc1Cl`: the inhibition was 6%.

For `COc1ccc(CCNC(=O)C(=O)Nc2ccccc2)cc1`, the inhibition was 11%.

Turning to `CC(NC(=O)CSc1nnc(-c2cccc(F)c2)n1-c1ccccc1)c1ccccc1` (stereo not given), the inhibition was 15%.

For the molecule `COc1cc([N+](=O)[O-])cc(/C=C2\C(=O)NC(=O)N(c3ccc(Cl)cc3)C2=O)c1O`, the inhibition is 7%.

Turning to `O=S(=O)(N=Nc1c(O)[nH]c2ccc(Br)cc12)c1cccc2ccccc12`, the inhibition was 9%.

On to `O=C(COc1cccc(Cl)c1)N=Nc1c(O)[nH]c(=O)[nH]c1=O`, for which the inhibition is 10%.

For `O=C(Nc1ccc2c(c1)C(=O)c1ccccc1C2=O)c1ccccc1`, the inhibition is 15%.

As to `CCc1c(C)sc(NC(=O)c2ccc(OC)c(OC)c2)c1C(=O)OC`, the inhibition was 16%.

Turning to `COc1ccccc1CC(=O)Nc1ccc(Br)cc1`, the inhibition was 38%.

On to `O=c1cc2oc3cc(O)c(O)cc3c(-c3ccccc3[N+](=O)[O-])c-2cc1O`, for which the inhibition is 69% (active).

Turning to `CC1CC(N(C(=O)c2ccc(Cl)cc2)c2ccccc2)c2ccccc2N1` (stereo not given), the inhibition was 10%.

With `C/C(=N\Nc1cc(-c2ccccc2)nc(-c2ccccc2)n1)c1ccc([N+](=O)[O-])cc1`, the inhibition was 3%.

On to `O=C(c1c(Cl)cccc1Cl)N1CCN(c2ccccc2)CC1`, for which the inhibition was 6%.

Regarding `O=C(Nc1ccc(O)cc1)Nc1ccc(Cl)cc1`, the inhibition was 17%.

With `Cc1ccc(OCCOCCN2CCC(C)CC2)cc1`, the inhibition is 15%.

For the molecule `COc1ccc(-c2csc(/C(C#N)=C/c3ccc(O)c(O)c3)n2)cc1OC`, the inhibition was 84% (active).

In the case of `COc1ccc(/C=N/NC(=S)Nc2cccc(C)c2)c2ccccc12`, the inhibition is 5%.

Turning to `O=C(NN1C(=O)/C(=C/c2ccc(O)c(O)c2)SC1=S)c1ccccc1Br`, the inhibition was 50% (active).

For the molecule `O=C(N/N=C/c1coc2ccccc2c1=O)c1cc(O)cc(O)c1`, the inhibition is 55% (active).

With `CCOc1ccc(C(=O)Nc2ccc(Br)cn2)cc1Cl`, the inhibition is 4%.

`CCC(C(=O)Nc1cc(Cl)ccc1OC)c1ccccc1` (stereo not given): the inhibition is 29%.

`COc1cc(/C=C2\SC(=Nc3ccc(C)c(Cl)c3)NC2=O)ccc1C`: the inhibition is 56% (active).

`C/C(=N/NC(=O)C1COc2cc3ccccc3cc2O1)c1ccc([N+](=O)[O-])cc1` (stereo not given): the inhibition is 10%.

For `COc1ccc(C(=O)NC(=S)Nc2nc(-c3ccccc3)cs2)cc1Cl`, the inhibition is 16%.

With `O=C(COC(=O)c1ccc2c(c1)OCCO2)c1ccc(Br)cc1`, the inhibition is 0%.

Regarding `N#CC1=C(N)Oc2c(ccc3ccccc23)C1c1ccccc1Cl` (stereo not given), the inhibition was 29%.

For the molecule `O=C(NC(=S)Nc1ccc2oc(-c3ccc(Cl)cc3Cl)nc2c1)c1ccc(F)cc1`, the inhibition is 17%.

Take `O=c1[nH]c(-c2ccc(Br)cc2)nc2ccccc12`: the inhibition was 13%.

As for `CC(=O)CSc1nc(-c2ccccc2)c(-c2ccccc2)o1`, the inhibition was 50% (active).

As for `O=C1C2C3C=CC(CC3)C2C(=O)N1/N=C/c1ccccc1I` (stereo not given), the inhibition was 59% (active).

`COc1cc(/C=C2\C(=O)N(c3ccc(S(N)(=O)=O)cc3)N=C2C)cc(Br)c1OCc1ccccc1`: the inhibition is 16%.

With `Cc1ccc(S(=O)(=O)/N=C2/C=C(N3CCOCC3)C(=O)c3ccccc32)cc1`, the inhibition was 5%.

Regarding `Cc1cccc(C)c1NC(=S)NC(=O)c1ccc(Br)cc1`, the inhibition is 2%.

On to `Cc1c(N2C(=O)S/C(=C\c3ccc(N(C)C)cc3)C2=O)c(=O)n(-c2ccccc2)n1C`, for which the inhibition was 67% (active).

`Cc1ccc(S(=O)(=O)N(CC(O)CN(CC(C)C)CC(C)C)c2cccc(C)c2)cc1` (stereo not given): the inhibition was 9%.

On to `O=C(/C=C/c1ccco1)/C=C/c1ccc(-c2ccc(Cl)c(Cl)c2)o1`, for which the inhibition is 52% (active).

Consider `Nc1c2c(cc3ccccc13)C(=O)c1ccccc1C2=O`, for which the inhibition was 46%.

On to `O=C(Nc1ccc(Cl)cc1)C1CC(=O)N(c2cccc([N+](=O)[O-])c2)C1` (stereo not given), for which the inhibition is 4%.

Take `CN1C(=O)C(=Cc2ccco2)C(=O)N(C)C1=S`: the inhibition is 61% (active).

Turning to `COc1cc(NC(=O)c2ccc(Cl)cc2Cl)ccc1NC(=O)c1cc2ccccc2o1`, the inhibition is 21%.

Regarding `Cc1ccc(NC(=O)C(=O)NCc2ccc3c(c2)OCO3)cc1`, the inhibition was 4%.

Turning to `CCOC(=O)c1c(NC(=O)c2sc3cc(C)ccc3c2Cl)sc(C(N)=O)c1C`, the inhibition was 10%.

In the case of `CC(=O)N(C1=C(Cl)C(=O)c2ccccc2C1=O)c1ccc(Cl)cc1`, the inhibition is 32%.

Turning to `N#Cc1c(SCC(=O)c2ccc(Cl)cc2)nc2c(c1-c1ccco1)CCCC2`, the inhibition was 12%.

In the case of `Cc1ccccc1OCCNc1cc(N2CCOCC2)ccc1[N+](=O)[O-]`, the inhibition is 10%.

Regarding `COc1ccc(OCC(=O)Nc2ccc3oc(-c4ccncc4)nc3c2)cc1`, the inhibition is 14%.

`COc1ccc(CC(=O)Nc2ccc(Br)c(C)c2)cc1OC`: the inhibition is 12%.

On to `Cc1cc(Cl)ccc1OCC(=O)Nc1ccccc1C(N)=O`, for which the inhibition is 7%.

For `O=C1c2ccccc2NC(c2ccccc2O)N1Cc1ccco1` (stereo not given), the inhibition was 5%.

For `COc1cccc(/C=C2/SC(NC(C)=O)=NC2=O)c1OC`, the inhibition was 8%.

As to `O=C(COc1ccc(Br)cc1Cl)Nc1ccccc1Cl`, the inhibition was 31%.

`CCCOc1ccc(C(=O)NCc2ccccc2)cc1`: the inhibition was 6%.

For the molecule `COc1ccc(S(=O)(=O)N(CC(=O)NCc2ccc(Cl)cc2)Cc2ccccc2)cc1`, the inhibition was 60% (active).

In the case of `CCOC(=O)c1cnn2c(C(F)(F)F)c3c(nc12)-c1ccccc1CC3`, the inhibition is 7%.

Turning to `c1ccc(CCCN2CCN(Cc3cccnc3)CC2)cc1`, the inhibition was 5%.

On to `O=C(NN1C(=O)/C(=C/c2ccc(O)cc2)SC1=S)c1ccccc1Br`, for which the inhibition is 5%.

For the molecule `CCCCNCCCCCCOc1ccc(Cl)cc1Cl`, the inhibition is 10%.

With `Cc1ccc(N(Cc2ccc(C(=O)N/N=C/c3ccc(OC4CSC4)cc3)cc2)S(C)(=O)=O)cc1C`, the inhibition is 56% (active).

As to `CCOC(=O)C1CCCN(C(=O)N2CCOCC2)C1` (stereo not given), the inhibition is 12%.

`CCN1C(=O)/C(=C2\SC(=S)N(c3ccccc3)C2=O)c2ccccc21`: the inhibition is 4%.

In the case of `O=C(COc1ccccc1Cl)Nc1ccc2nn(-c3ccccc3)nc2c1`, the inhibition was 53% (active).

On to `O=C(Oc1ccc([N+](=O)[O-])cc1)c1ccc(Cl)c(S(=O)(=O)N2CCOCC2)c1`, for which the inhibition is 0%.
